# Screening data deposited in PubChem BioAssay by several laboratories.
# Dyrk1A ADPGlo: rat Dyrk1A kinase inhibitors, primary screen, biochemical, single point, plate reader; Dual specificity tyrosine-phosphorylation-regulated kinase 1A (Rattus norvegicus), Q63470; ADP-Glo luminescence, NFATc1 peptide; inhibition, % at 12.5 µM; 310,000 compounds, 0.43% hits; AID 504441, 2011; in the data active means inhibition above about 50%;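 further: plate controls were vehicle with enzyme for no effect and no enzyme for full effect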
# A1 inh: caspase 3/7 activation in MEF A1-2A-BIM cells, primary screen, A1 inhibitor project, cell-based, luminescence, HTS; Caspase-Glo 3/7 luminescence, 3 h; percent of clofoctol response, vehicle zero; caspase activation, % (test concentration not listed); 330,000 compounds, 0.066% hits; AID 2462, 2010;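 active means over half of replicate activation scores above 10%, or exactly half above 10 with the replicate mean above 10; inconclusive means replicate mean below 10 yet half the replicates above 10; inactive means over half of replicates below 10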
# dFosB act-1: activators of delta FosB homodimer, primary screen, biochemical, fluorescence polarization, TAMRA-CDK5 oligo, single point | Protein FosB (Mus musculus), P13346 | purified delta FosB; percent of positive-control signal above neutral wells | activation, % at 25 µM | 340,000 compounds, 0.99% hits | AID 493131, 2011;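 active means mean activation above about 17%, with every replicate also reaching it, limit read from the data, passing the limit was not always enough; inconclusive means only one of the two conditions met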
# B2AR ag: beta2AR agonists driving receptor internalization, primary screen, cell-based, FAP fluorogen, flow cytometry; Beta-2 adrenergic receptor (Homo sapiens), P07550; Am2.2-beta2AR cells; response, % (no concentration beside the values); 340,000 compounds, 0.43% hits;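 active means response above a set limit, near 3 SD of response in nonfluorescent compounds, cut at about 42% in these data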
# Target sequence (P07550 whole entry, looked up): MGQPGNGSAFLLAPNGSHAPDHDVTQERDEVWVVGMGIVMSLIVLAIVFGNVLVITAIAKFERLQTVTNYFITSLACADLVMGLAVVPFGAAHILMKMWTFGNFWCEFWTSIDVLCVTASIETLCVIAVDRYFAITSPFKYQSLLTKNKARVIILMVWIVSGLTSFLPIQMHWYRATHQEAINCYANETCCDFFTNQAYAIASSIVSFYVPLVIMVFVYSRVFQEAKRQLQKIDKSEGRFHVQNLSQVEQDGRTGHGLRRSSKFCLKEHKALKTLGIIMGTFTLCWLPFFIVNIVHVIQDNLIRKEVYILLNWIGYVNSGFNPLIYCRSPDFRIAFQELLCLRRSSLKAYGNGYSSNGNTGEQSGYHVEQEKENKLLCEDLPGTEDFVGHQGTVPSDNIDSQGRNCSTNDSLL
# dFosB act-2: activators of mouse delta FosB DNA binding, confirmation, biochemical, fluorescence polarization, TAMRA-CDK5 oligo, cherry-picked samples; 2,400 tested, under 10 active; shares compounds with dFosB act-1; activation, % at 24.9 µM; purified delta FosB; normalised: neutral wells 0, positive control 100;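 active means highest replicate activation at or above 34% and every replicate reaching that threshold; inconclusive means meets only one of the two criteria; inactive means meets neither criterion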;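 further: higher polarization means more probe DNA bound by delta FosB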
# * marks the source's active call; other numbers are inactive results; ? = inconclusive; . = no result given. The list is not random: actives were taken first. Their share in the collection is about 1.6%.
SMILES,Dyrk1A ADPGlo,A1 inh,dFosB act-1,B2AR ag,dFosB act-2
COc1ccc(-c2nn(C)c(=O)c3ccccc23)cc1NC(=O)Cn1nc(-c2ccccc2)c2ccccc2c1=O,8,0,19*,9,-1
CCOc1cc2[nH]c(=O)n(CCc3ccc(OC)c(OC)c3)c(=O)c2cc1OCC,0,0,25*,5,-13
CC(=O)NC1=CC(=C[N+](=O)[O-])C=C1O,.,.,-1,-9,.
COC(=O)c1c(NC(=O)Cn2cc([N+](=O)[O-])cn2)sc2c1CCC2,-1,1,27*,12,1
O=C(N/N=C/c1ccc(OC(=O)c2cccs2)cc1)c1cccc(F)c1,-3,-8,61*,3,0
COc1cccc(C2c3c(oc4cc(C)c(C)cc4c3=O)C(=O)N2CCCN(C)C)c1 (stereo not drawn),16,0,38*,-15,4
O=C(c1cccc(OC2CCN(Cc3cccc(OCCO)c3)CC2)c1)N1CCCC1,-2,-1,-1,-18,.
N#Cc1ccccc1OCCCN1CCC(Cc2ccccc2)CC1,-1,0,3,3,.
COc1cc(OC)c(/C=N/NC(=O)c2ccc(NC(C)=O)cc2)cc1Br,-6,.,28*,5,-2
Cc1ccccc1OCC(=O)OCC(=O)NCc1ccccc1Cl,-3,0,-12,-2,.
COC(=O)Nc1ccc(S(=O)(=O)N2CCC(C(=O)NC3CCCCC3)CC2)cc1,-2,1,-10,12,.
CCOC(=O)c1sc(NC(=O)CSc2nc3c(cc2C#N)CCCCCC3)c(C#N)c1C,6,0,19*,-2,4
CC(C)Cn1c(N)c(/C=N/NC(=O)c2ccc(Cl)cc2)c(=O)n(C)c1=O,-1,0,19*,-1,3
O=C(Nc1ccon1)c1sc2cc(Cl)ccc2c1Cl,2,0,41*,1,4
COc1ccccc1-n1c(SCC(=O)Nc2ccc(NC(C)=O)cc2)nc2c([nH]c3ccccc32)c1=O,.,0,7,3,.
O=C(COC(=O)c1cc(NS(=O)(=O)c2cccs2)ccc1O)Nc1ccc(F)c(F)c1F,9,0,22*,1,-19
CCn1cc(C(=O)NCCCN2CCC(C)CC2)c(=O)c2cc(S(=O)(=O)N3CCOCC3)ccc21,-4,1,-11,10,.
CSCC[C@H](NC(=O)Nc1ccc(Oc2ccccc2)cc1)C(=O)O,-2,0,4,-2,.
CCc1c(C)c(C#N)c2nc3ccccc3n2c1NC,-1,1,4,3,.
O=C(c1cccc(C(=O)N2CCN(Cc3ccccc3)CC2)c1)N1CCN(Cc2ccccc2)CC1,-1,0,-12,-6,.
Cc1onc(-c2ccccc2)c1C(=O)Nc1ccc(S(=O)(=O)N2CCCCC2)cc1,-7,.,-10,1,.
NC(N)=NS(=O)(=O)c1ccc(NC(=S)NC(=O)c2sc3ccccc3c2Cl)cc1,22,0,29*,-12,5
CC(=O)Nc1cccc(NC(=O)Nc2cccc3ccccc23)c1,4,2,21*,8,-3
Cc1ccc(CNC(=O)c2ccc(NC(=O)CCS(=O)(=O)c3cccs3)cc2)cc1,-1,0,20*,0,3
Cc1nc(-c2ccc(NC(=O)c3ccc(Br)o3)cc2)cs1,10,-10,26*,-5,0
CNc1ccc(C(=O)OCC(=O)NCc2ccc3c(c2)OCO3)cc1[N+](=O)[O-],.,-1,36*,-5,-1
O=C(COc1ccccc1)N(Cc1cccc(F)c1)C1CCS(=O)(=O)C1 (stereo not drawn),4,2,4,0,.
